The target of experiment [1] is human Thyroid Receptor alpha (THRa1), THRA (gene 7067) (UniProt P10827). The experiment can be described thus: ATG_THRa1_TRANS: Attagene TRANS-FACTORIAL HepG2 Assay for human Thyroid Receptor alpha (THRa1) (AID 2283014). The gist of the method: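 Reporter transcript induction, read by capillary electrophoresis of 6-FAM-labelled RT-PCR products, reflects activity of a transfected THRa1-Gal4 fusion in HepG2 liver cells. Cells were dosed for 24 h; activity was fitted in the positive direction against DMSO.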
Chain of human Thyroid Receptor alpha (THRa1), THRA (gene 7067) (P10827 whole entry, looked up, the tested form may be a part): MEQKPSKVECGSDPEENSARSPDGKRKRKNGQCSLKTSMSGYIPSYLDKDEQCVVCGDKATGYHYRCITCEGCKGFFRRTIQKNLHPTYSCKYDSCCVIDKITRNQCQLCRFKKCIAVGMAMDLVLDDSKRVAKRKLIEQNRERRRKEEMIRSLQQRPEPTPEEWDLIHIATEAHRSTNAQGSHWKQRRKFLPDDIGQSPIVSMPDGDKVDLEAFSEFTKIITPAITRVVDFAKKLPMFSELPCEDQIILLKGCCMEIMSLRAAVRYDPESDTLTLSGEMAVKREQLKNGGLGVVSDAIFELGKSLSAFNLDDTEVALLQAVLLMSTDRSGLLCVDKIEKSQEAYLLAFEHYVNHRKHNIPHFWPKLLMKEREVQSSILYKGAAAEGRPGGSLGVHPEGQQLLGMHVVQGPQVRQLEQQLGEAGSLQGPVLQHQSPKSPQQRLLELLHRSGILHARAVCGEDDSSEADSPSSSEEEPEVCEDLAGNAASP

In experiment [2] the target is human Vitamin D Receptor (VDR), VDR (gene 7421) (UniProt P11473). The experiment can be described thus: ATG_VDR_TRANS: Attagene TRANS-FACTORIAL HepG2 Assay for human Vitamin D Receptor (VDR) (AID 2283022). An outline of the steps:
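Steps: transfect HepG2 with GAL4-UAS-driven reporter constructs; dose compounds 24 h; isolate RNA, reverse-transcribe, PCR-amplify with 6-FAM-labelled primer extension and HpaI digestion; quantify fragments by capillary electrophoresis relative to DMSO.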

Read-out in experiment [3]: Interleukin-1 alpha (IL1a), IL1A (gene 3552)
The experiment can be described thus: BSK_BE3C_IL1a: BioMAP Diversity Plus: BE3C Assay for Interleukin-1 alpha (IL1a) Biomarker Activity (AID 2283016; active = hit-call score of the fitted dose curve at least 0.9, where 1 is the maximum; inactive = score below 0.9). To be noted: primary human bronchial epithelial cells; actives raise or lower the signal. The gist of the method: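 IL-1a measured by ELISA after 24 h treatment of human primary bronchial epithelial cells, with gain or loss of signal fitted versus DMSO. Parallel cultures stained with SRB gauge overt cytotoxicity.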

Read-out in experiment [4]: Monocyte Chemoattractant Protein-1 (MCP1), CCL2 (gene 6347)
The experiment can be described thus: BSK_4H_MCP1: BioMAP Diversity Plus: 4H Assay for Monocyte Chemoattractant Protein-1 (MCP1) Biomarker Activity (AID 2283018; active = hit-call score of the fitted dose curve at least 0.9, where 1 is the maximum; inactive = score below 0.9). To be noted: primary human endothelial cells (HUVEC); actives raise or lower the signal. An outline of the steps: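 ELISA of MCP-1 (CCL2) 24 h after chemical dosing of HUVEC in the BioMAP 4H system. Gain or loss versus DMSO fitted; parallel SRB staining (560 nm) tracked overt cytotoxicity.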

Read-out in experiment [5]: Human Leukocyte Antigen - DR isotype (HLADR), HLA-DRA (gene 3122)
The experiment can be described thus: BSK_3C_HLADR: BioMAP Diversity Plus: 3C Assay for Human Leukocyte Antigen - DR isotype (HLADR) Biomarker Activity (AID 2283019; active = hit-call score of the fitted dose curve at least 0.9, where 1 is the maximum; inactive = score below 0.9;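 note: ELISA of cell-surface HLA-DR on HUVEC 24 h after dosing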). To be noted: primary human endothelial cells (HUVEC); actives raise or lower the signal. An outline of the steps:
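ELISA readout of surface HLA-DR on human umbilical vein endothelium, taken 24 h after chemical treatment. Gain- and loss-of-signal were both fitted relative to DMSO.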

Read-out in experiment [6]: Interleukin-8 (IL8), CXCL8 (gene 3576)
The experiment can be described thus: BSK_3C_IL8: BioMAP Diversity Plus: 3C Assay for Interleukin-8 (IL8) Biomarker Activity (AID 2283020; active = hit-call score of the fitted dose curve at least 0.9, where 1 is the maximum; inactive = score below 0.9). The note with it: primary human endothelial cells (HUVEC); actives raise or lower the signal. The gist of the method:
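IL-8 was measured by ELISA in HUVEC cultures 24 h after chemical dosing, with gain or loss of signal fitted relative to DMSO. Parallel SRB total-protein staining tracked overt cytotoxicity.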

Read-out in experiment [7]: Monokine induced gamma interferon (MIG), CXCL9 (gene 4283)
The experiment can be described thus: BSK_3C_MIG: BioMAP Diversity Plus: 3C Assay for Monokine induced gamma interferon (MIG) Biomarker Activity (AID 2283021; active = hit-call score of the fitted dose curve at least 0.9, where 1 is the maximum; inactive = score below 0.9). To be noted: primary human endothelial cells (HUVEC); actives raise or lower the signal. An outline of the steps: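 ELISA measurement of MIG in human umbilical vein endothelial cells 24 h after treatment. Cytotoxicity tracked by SRB staining in parallel cultures; gain or loss of signal fitted relative to DMSO.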

Results filed as inconclusive are left out. Activity calls are given as the source filed them. Rule for the calls, unless noted: active = hit-call score of the fitted dose curve at least 0.9, where 1 is the maximum; inconclusive = response in the unintended direction; inactive = score below 0.9.

Chain of human Vitamin D Receptor (VDR), VDR (gene 7421) (P11473 whole entry, looked up, the tested form may be a part): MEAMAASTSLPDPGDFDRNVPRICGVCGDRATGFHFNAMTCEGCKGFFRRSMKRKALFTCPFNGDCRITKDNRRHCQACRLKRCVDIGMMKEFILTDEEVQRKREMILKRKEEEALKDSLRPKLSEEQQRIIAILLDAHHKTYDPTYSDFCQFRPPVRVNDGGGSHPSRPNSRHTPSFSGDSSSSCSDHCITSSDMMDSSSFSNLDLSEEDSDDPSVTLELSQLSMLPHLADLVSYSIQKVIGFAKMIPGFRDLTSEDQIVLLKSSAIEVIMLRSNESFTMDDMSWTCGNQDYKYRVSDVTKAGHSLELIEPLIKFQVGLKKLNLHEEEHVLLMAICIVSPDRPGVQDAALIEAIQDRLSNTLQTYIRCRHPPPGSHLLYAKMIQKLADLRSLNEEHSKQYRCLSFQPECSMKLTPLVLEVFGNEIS

With `CNC(=O)CSP(=O)(OC)OC`, the result in experiment [1] was inactive.
Take `CCCCOP(=O)(CCCC)OCCCC`: the call in experiment [1] and in experiment [2] was inactive.
With `Brc1ccc(Br)cc1`, the compound was called inactive in experiment [1].
For the compound `COc1ccc(N)cc1`, in experiment [1], the compound was classed as inactive.
Take `Cc1cc(C)cc(C)c1`: the call in experiment [1], in experiment [3], in experiment [4], in experiment [5], in experiment [6] and in experiment [7] was inactive.
For the compound `C=CCOC(F)(C(F)(F)F)C(F)(F)F`, the outcome in experiment [1] and in experiment [2] was inactive.

The record behind these values is PubChem BioAssay (EPA / NIEHS).
